Source: paper PMC4336329 (PLoS ONE, 2015)
Out of some 310,000 compounds screened, about 14,000 (4.5%) showed an effect of 50% or more. The effect is printed as a negative number. This excerpt belongs to a sample that is enriched for strong results.

Biological target: human ether-à-go-go-related gene (hERG) potassium channel (human, UniProt Q12809)
Test: primary screen, population patch clamp on CHO cells stably expressing hERG; higher = less effect of the substance
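Further: peak tail current of the secondary pulse compared with the same well before compound.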

Chain of human ether-à-go-go-related gene (hERG) potassium channel (Q12809 whole entry, looked up): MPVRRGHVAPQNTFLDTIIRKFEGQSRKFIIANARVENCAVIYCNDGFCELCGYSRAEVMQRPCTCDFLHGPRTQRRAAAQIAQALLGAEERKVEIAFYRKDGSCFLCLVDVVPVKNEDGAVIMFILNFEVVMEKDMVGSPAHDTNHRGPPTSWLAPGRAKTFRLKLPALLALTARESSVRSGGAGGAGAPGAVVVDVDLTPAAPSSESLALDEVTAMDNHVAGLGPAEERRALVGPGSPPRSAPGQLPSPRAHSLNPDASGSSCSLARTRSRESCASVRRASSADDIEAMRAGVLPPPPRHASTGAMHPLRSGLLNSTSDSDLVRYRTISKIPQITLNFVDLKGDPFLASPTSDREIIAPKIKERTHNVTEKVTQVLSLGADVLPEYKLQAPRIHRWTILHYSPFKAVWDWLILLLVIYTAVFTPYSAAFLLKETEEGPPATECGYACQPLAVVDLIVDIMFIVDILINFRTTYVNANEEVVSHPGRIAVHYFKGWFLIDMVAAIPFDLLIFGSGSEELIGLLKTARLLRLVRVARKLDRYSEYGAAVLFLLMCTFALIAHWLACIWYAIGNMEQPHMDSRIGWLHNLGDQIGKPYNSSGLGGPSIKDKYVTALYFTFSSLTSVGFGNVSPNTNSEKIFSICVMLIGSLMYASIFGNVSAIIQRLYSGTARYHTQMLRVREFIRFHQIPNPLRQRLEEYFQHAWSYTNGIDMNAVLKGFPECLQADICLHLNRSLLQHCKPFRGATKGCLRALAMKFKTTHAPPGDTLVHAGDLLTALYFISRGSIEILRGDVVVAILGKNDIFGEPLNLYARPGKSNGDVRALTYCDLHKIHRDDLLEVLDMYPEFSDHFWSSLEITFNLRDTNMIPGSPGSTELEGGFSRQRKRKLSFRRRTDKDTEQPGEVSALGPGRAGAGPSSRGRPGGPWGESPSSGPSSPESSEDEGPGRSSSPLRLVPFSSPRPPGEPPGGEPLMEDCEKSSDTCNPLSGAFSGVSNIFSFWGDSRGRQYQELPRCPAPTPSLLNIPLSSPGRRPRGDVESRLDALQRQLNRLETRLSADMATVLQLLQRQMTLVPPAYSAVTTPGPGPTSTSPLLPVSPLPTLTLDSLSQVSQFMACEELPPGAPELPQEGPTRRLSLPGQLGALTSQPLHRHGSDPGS

Row | SMILES | hERG current change (%, negative = inhibition) at 10uM
1 | CCCCC(CC)C(=O)Nc1cc(C(=O)NCCC)ccc1N1CCC2(CC1)CC(c1cccc(Br)c1)=NO2 (stereo not drawn) | -7.85%
2 | Cc1cc2cc(CN(CCCO)S(=O)(=O)c3cccc4nsnc34)c(=O)[nH]c2cc1C | 0.493%
3 | COc1cccc2sc(N(CCN(C)C)C(=O)c3ccc4c(c3)CCCC4)nc12.Cl | -66.7%
4 | Cc1cc(NC(=O)CCN2CCN(CCO)CC2)ccc1Br.Cl | -4.69%
5 | COc1ccc(Br)c(C(=O)Nc2ccc(F)cc2)c1 | -0.956%
6 | Cc1cc(Br)ccc1NC(=O)CN(C)C(=O)C1CCN(C(=O)c2ccc(F)cc2)CC1 | -65.1%
7 | O=C(NCC1CCN(Cc2cccc(Cl)c2)CC1)C1CCCN(c2ncnc3c2nc2n3CCCCC2)C1 (stereo not drawn) | -44.5%
8 | Nc1[nH]nc2nc3ccccc3cc12 | 23%
9 | COc1ccc(NC(=O)C2CCCN(C)C2)cc1OCC(C)C (stereo not drawn) | -1.9%
10 | COc1ccc(NC(=O)COC(=O)CCNS(=O)(=O)c2ccccc2)cc1OC | 23.2%
11 | COc1ccc(-c2nn(CCC#N)cc2C(=O)Nc2ccccc2)cc1OC | -6.03%
12 | COc1ccccc1N1CCN(CCNC(=O)Nc2cccc(C)c2C)CC1 | -68.8%
13 | COc1ccc(NC(=O)c2ccccc2CC[N+](=O)[O-])cc1 | 9.51%
14 | COc1cc(OC)c(C(=O)Nc2ccncc2)cc1OC | 7.83%
15 | O=C(c1ccc(OC2CCN(CCc3ccccc3)CC2)cc1)N1CCCC1 | -30%
16 | C/C(=N/NC(=O)CNS(=O)(=O)c1ccc(C)cc1)c1cccc([N+](=O)[O-])c1 | 14.5%
17 | CNC(=S)N(Cc1cc2cc(C)cc(C)c2[nH]c1=O)C1CCCC1 | -3.94%
18 | CC12CC3CC(C)(C1)CC(C(=O)NCc1ccncc1)(C3)C2 | 9.2%
19 | O=C(COC(=O)/C=C/C(=O)N1CCN(c2ccccc2)CC1)NCc1ccc(F)cc1 | -8.17%
20 | CCN1CCCC(OC(=O)c2cc(-c3ccc(C)cc3)nc3ccccc23)C1.Cl (stereo not drawn) | -8.97%
21 | CCc1nc(OCCN(CC)CC)c2oc3ccccc3c2n1.Cl | -58.9%
22 | O=C1CCN(Cc2ccccc2)CCN1[C@H](CO)Cc1ccccc1 | 14.5%
23 | COc1ccc(S(=O)(=O)Cc2ccc(C(=O)NC3CCCCC3)o2)cc1 | -2.17%
24 | Cn1c(SCC(=O)NC2CCCC2)nnc1-c1ccncc1 | 33.9%
